Assay outcomes as filed in PubChem BioAssay.
Many of the other results were omitted from the sample, so hits are more common in it than they were.
GRP78 ERSR act = induces the endoplasmic reticulum stress response in human glioma cells; U87-MG GRP78 promoter luciferase reporter, 16 h; Potency, µM, without a hit: at the highest dose activation, usual class: activators; hit rate 0.02% among 420,000; AID 602332; also: series mostly up to about 76 µM; % of control where 0% means no effect; nearly all actives have a fitted effect of over 35% in size
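Stably transfected U87-MG human glioma cells carrying a GRP78-based luminescent sensor were seeded at 1000 cells/well, pin-dosed with compounds and incubated 16 h. Luciferase reagent was then added, and end-point luminescence was read after 10 min at room temperature.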
Sfp inh = inhibitors of Bacillus subtilis Sfp phosphopantetheinyl transferase; Biochemical Sfp PPTase activity, qHTS; hit rate 3.5% among 310,000; AID 1490; Potency, µM, for inactives: largest response in the series, negative = inhibition, usual class: inhibitors;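 also: the enzyme is Sfp with the accession as filed and its product quenches rhodamine fluorescence; 0% = enzyme reaction without inhibitor and -100% = no enzyme wells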
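Fluorescence-quenching assay: 15 nM Sfp-PPTase preincubated 15 min at room temperature with compound, then 5 uM rhodamine-CoA and 12.5 uM BHQ-2-labelled YbbR peptide added. Fluorescence (ex 525/em 598 nm) read at start and after 30 min; difference gives rate.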
12-LOX inh = blocks human arachidonate 12S-lipoxygenase; P18054; purified 12hLO, xylenol orange hydroperoxide absorbance; Potency, µM (highest dose often 108 µM), for the others: at the highest dose activity change, negative = inhibition, hits mostly inhibitors; hit rate 1.1% among 580,000; AID 1671190; also: % is scaled to controls: 0 for no effect and ±100 for the full control effect
Target sequence (P18054 whole entry, looked up): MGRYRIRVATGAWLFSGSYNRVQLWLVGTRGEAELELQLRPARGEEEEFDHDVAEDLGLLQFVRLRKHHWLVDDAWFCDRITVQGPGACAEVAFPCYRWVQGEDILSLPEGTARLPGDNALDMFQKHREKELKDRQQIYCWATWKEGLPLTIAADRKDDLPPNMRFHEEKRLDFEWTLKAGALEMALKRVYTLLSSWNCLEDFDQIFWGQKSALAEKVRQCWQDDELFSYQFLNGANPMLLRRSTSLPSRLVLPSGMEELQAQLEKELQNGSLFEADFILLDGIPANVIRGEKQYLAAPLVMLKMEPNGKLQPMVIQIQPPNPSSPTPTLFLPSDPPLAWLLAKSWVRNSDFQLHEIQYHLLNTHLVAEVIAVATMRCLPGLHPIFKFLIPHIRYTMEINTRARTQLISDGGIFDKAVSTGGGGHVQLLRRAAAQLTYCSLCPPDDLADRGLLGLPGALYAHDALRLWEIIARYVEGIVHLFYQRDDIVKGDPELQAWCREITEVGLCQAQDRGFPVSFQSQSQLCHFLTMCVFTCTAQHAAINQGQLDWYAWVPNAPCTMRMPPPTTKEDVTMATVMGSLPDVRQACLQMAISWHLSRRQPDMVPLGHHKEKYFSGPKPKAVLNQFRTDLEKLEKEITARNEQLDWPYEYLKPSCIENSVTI
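Hydroperoxide product was detected by ferrous iron/xylenol orange as the 573 to 405 nm absorbance ratio. Arachidonic acid at 40 uM (final) was turned over for 30 min at room temperature by 150 nM human 12hLO, pH 7.0 Hepes buffer, after 15 min compound preincubation.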
G9a block = G9a (human) methyltransferase inhibition; Q96KQ7; G9a H3K9 monomethylation, AlphaScreen, 2 h; Potency, µM (highest dose often 102 µM), for the others: at the top dose activity, negative = inhibition, usual class: inhibitors; hit rate 8.8% among 350,000; AID 504332; also: % is scaled to controls: 0 for no effect and ±100 for the full control effect; nearly all actives have a fitted effect of over 75% in size
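AlphaScreen read-out: biotin-H3K9 peptide (500 nM) methylation by 20 nM enzyme with 20 uM SAM, 2 h at room temperature after 15 min compound preincubation; anti-monomethyl H3K9 antibody plus donor/acceptor beads, 10 min dark.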
VDR inh = vitamin D3 receptor (human) inhibition. VDR-SRC2-3 peptide fluorescence polarization, 2 h. Potency, µM, inactives show max response, negative = inhibition, hits mostly inhibitors. hit rate 0.93% among 400,000. AID 504847; also: % is scaled to controls: 0 for no effect and ±100 for the full control effect
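Fluorescence polarization assay measuring small-molecule disruption of VDR binding to the coregulator peptide SRC2-3. Compounds were pin-transferred (23 nl) into the reagent mix and incubated 2 h at room temperature before reading.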
Starred values were filed as active, the others as inactive; ? = inconclusive; . = not tested or not shown; ! = a repeat was not active; [ ] = remark or other dose. Calls follow the shape of the dose curve; as a rule, active = well fitted curve in the direction sought with a large enough effect; inconclusive = small, poorly fitted or top-dose-only effect, or another doubt; inactive = no such curve, though single readings can be large; an effect the other way counts as inactive or inconclusive. Potency is read from the fitted curve at half-maximal effect.

SMILES | GRP78 ERSR act | Sfp inh | 12-LOX inh | G9a block | VDR inh
COc1ccc(C(C)=O)cc1CS(=O)(=O)Cc1cccc(F)c1 | . | . | 23% | . | .
CN1Cc2ncnc(NCCc3ccc(F)cc3)c2CN(c2ccc(Cl)cc2)C1=O | . | . | 71µM* | . | .
CCS(=O)(=O)N1CCC(C(=O)Nc2ccc(OC)c(OC)c2)CC1 | . | . | -12% | . | .
CCCC(C)N(C)CC(=O)N1CCN(c2oc(C)nc2C#N)CC1 (stereo not drawn) | . | . | 20% | . | .
CCOC(=O)C(C(=O)OCC)C(C)(C)/C(C)=N\Nc1ccc([N+](=O)[O-])cc1[N+](=O)[O-] | 0% | -16% | 4% | ? | -2%
NN1C(=O)c2cccc3c(C(=O)O)ccc(c23)C1=O | 0% | 6% | -3% | -11%[59 µM] | -21%
CC(=O)n1cc(N(C(=O)CCl)c2ccc(Cl)cc2)c2ccccc21 | -13% | 8% | . | . | 50µM*
COc1cccc(Nc2ccccc2C(=O)O)c1 | 7% | 11% | -14% | 40µM* | 2%
COc1ccc(CNS(=O)(=O)CCNC(=O)c2cccc(OC)c2)cc1 | 0% | . | -7% | 50µM* | -12%
COC(=O)C1(NC(=O)COc2cc(Cl)ccc2Cl)CCCCCC1 | . | . | -14% | . | .
O=C(Cc1ccccc1Cl)N1CCC2(CC1)NC(=O)N(c1ccc(F)cc1)N2 | . | . | 2.2µM* | . | .
O=C(CCCSc1nc2ccccc2[nH]1)NCc1ccc(Cl)cc1 | 0% | 15% | ? | 10µM* | 7%
COc1ccccc1NC(=O)CN1CCN(CC(=O)Nc2ccc(OCc3ccccc3)cc2)CC1 | -1% | 6% | -15% | 35µM* | 8%
S=C(NCCc1ccccn1)Nc1ccc(Cl)c(Cl)c1 | 3% | -5% | 6% | 26%[59 µM] | -5%
CC(=O)c1ccc(NC(=O)C(C)OC(=O)c2nc(-c3ccccc3)oc2C)cc1 (stereo not drawn) | . | . | 7% | . | .
Cc1ccc(C(CNC(=O)c2cc(-c3ccc4c(c3)OCCO4)on2)N2CCN(C)CC2)o1 (stereo not drawn) | . | . | 2% | . | .
Cn1ccc(C(=O)N2CC(CNc3ccccc3)C3(C2)CN(c2ccccc2)C3)n1 (stereo not drawn) | . | . | -43%[176 µM] | . | .
COc1ccccc1/C=C/C(=O)c1ccccc1 | ? | -4% | 0% | 6%[0.501 µM] | 79µM*
c1cncc(-c2nn3c(Cn4cnc5ccccc54)nnc3s2)c1 | 0% | -83% | ? | ? | -99%
COc1ccsc1NC(=O)OCc1ccc(Cl)cc1 | 0% | -13% | ? | 50µM* | -18%
CC(=O)C1=C(O)C(=O)N(c2ccc(O)cc2)C1c1ccc(Cl)cc1 (stereo not drawn) | -3% | 12% | ? | 71µM* | -15%
CC(=O)c1ccc(N2CCN(CC(O)COC(c3ccccc3)c3ccccc3C)CC2)cc1 (stereo not drawn) | -5% | ? | 0.63µM* | 8.9µM* | ?
Cc1ccc2c(C)cc[n+](CCCS(=O)(=O)[O-])c2c1 | -6% | 17% | -8% | -5%[59 µM] | 8%
Cc1cc(C)c(C(=O)/C=C/c2ccco2)c(=O)[nH]1 | 1% | 8.9µM* | -21% | . | -14%
COc1cc(/C=C2\C(=O)N(c3ccccc3)N=C2C)ccc1Oc1ccc([N+](=O)[O-])cc1[N+](=O)[O-] | ? | -7% | -9% | ? | ?
SMILES | GRP78 ERSR act | Sfp inh | 12-LOX inh | G9a block | VDR inh
O=C(CN1C(=O)c2ccccc2S1(=O)=O)c1ccc(Cl)cc1Cl | -13% | . | 8.9µM*! | . | -8%
O=C1C=C(N2CCOCC2)C2(CCCCC2)O1 | -3% | -7% | -5% | 45µM* | -1%
Cn1cc(C(=O)O)c(=O)c2cc(S(=O)(=O)N3CCCCC3)ccc21 | -6% | . | -28% | ? | 8%
Cc1ccc(NC(=O)C(C)C)cc1Cl | . | . | 4% | . | .
COC(=O)c1cc(=O)n(Cc2cccs2)c(=Nc2ccc(F)cc2)s1 | ? | 1% | -8% | . | -21%
O=C(NC(=S)Nc1cccnc1Cl)c1ccc(Cl)cc1 | 0% | ? | ? | 40µM* | -4%
CSc1nc(O)c(C(c2cccc([N+](=O)[O-])c2)c2c(O)nc(SC)[nH]c2=O)c(=O)[nH]1 | 0% | -6% | ? | 28µM* | -1%
COc1ccc(NC(=O)CNc2cccc(S(=O)(=O)N3CCCCCC3)c2)c([N+](=O)[O-])c1 | -3% | . | -5% | 17%[59 µM] | -7%
COc1ccc(C2CC(=O)N(c3ccccc3)C3=C2C(=O)OC3)cc1 (stereo not drawn) | . | . | -35% | . | .
CNCc1cccc(Oc2ccccc2)c1 | . | . | 6%[12.5 µM] | . | .
COc1ccc(OC)c(Nc2nc(NCC(C)O)nc3c2cnn3-c2ccccc2)c1 (stereo not drawn) | . | . | 112% | . | .
CN(C)CCCC1Sc2ccccc2Sc2ccccc21 (stereo not drawn) | -6% | . | ? | . | 4%
CC(C)c1cccc(OCCCCN(C)C)c1 | -2% | 79µM* | -30% | 4µM* | 0%
O=C(O)C(O)c1ccccc1 (stereo not drawn) | 0% | 0% | -15% | ? | -17%
O=C(CCN1C(=O)S/C(=C/c2ccc(F)cc2)C1=O)Nc1ccc(O)c(C(=O)O)c1 | -4% | 10% | ? | 45µM* | -18%
CN(C)c1ccc(N=Nc2ccccc2C(=O)OCC(=O)N2CCCCCC2)cc1 | -1% | -10% | -10% | 8.9µM* | 8%
O=C(O)c1ccc(NC2=C/C(=N/S(=O)(=O)c3cccs3)c3ccccc3C2=O)cc1 | -14% | . | ? | . | .
O=C(CSC12CC3CC(CC(C3)C1)C2)NC1CC1 | . | . | 17% | . | .
CN(C)c1ccc(N=Nc2ccccc2C(=O)OCC(=O)Nc2ccccc2C(F)(F)F)cc1 | 1% | -4% | -1% | 10µM* | -10%
NC(=S)Nc1cccc(F)c1 | 16% | 8% | -14% | ? | -10%
CCN(CC)C(=O)CSC1=N/C(=C/c2ccco2)C(=O)N1c1ccc(OC)c(Cl)c1 | -1% | ? | ? | 25µM* | -22%
COc1cc(C(=O)N2CCN(Cc3ccc4c(c3)OCO4)CC2)cc(OC)c1OC | -3% | -25% | ? | 20µM* | -20%
CC(c1ccccc1)N1C(=O)/C(=C/c2ccncc2)SC1=S (stereo not drawn) | -15% | -30% | ? | 28µM* | 45µM*
CC(C)(C)NC(=O)C(c1ccncc1)N(CC1CCCO1)C(=O)Cn1nnc(-c2ccc(F)cc2)n1 (stereo not drawn) | -5% | 20% | -2% | -2% | -2%
